Assay results taken from ChEMBL document CHEMBL4888484, “Replenishing the malaria drug discovery pipeline: Screening and hit evaluation of the MMV Hit Generation Library 1 (HGL1) against asexual blood stage Plasmodium falciparum ,using a nano luciferase reporter read-out” (2022).
Screen size: about 4,800 compounds; about 410 (8.5%) showed an effect of 50% or more. Only a selection was taken, and strong results are over-represented in it overall.

test system: Plasmodium falciparum; test: Confirmatory screen in NF54 pLDH assay, in single point, at 2uM, 72h; format: functional, Erythrocyte; conditions: timepoint 72 hour

Compound	% Inhibition [%]
CCc1ccc(NC(=O)[C@H]2CCCN(c3nc4cccnc4n(Cc4ccccc4)c3=O)C2)cc1	-14
O=c1nc2n(nc1-c1ccccc1)C1(CCC1)Nc1ccccc1-2	60
Cc1c(NC(=O)C(F)(F)[C@@]2(F)OC(F)(F)C(F)(F)C2(F)F)c(=O)n(-c2ccccc2)n1C	-16
CC1CCN(c2nc3c(c(Oc4cccc(F)c4)n2)CN(Cc2ccccn2)CC3)CC1	21
Cc1ccc(-c2cc(O)cc(CC[C@H]3CCCCN3)c2)c(C)n1	66
COc1ccc(C(=O)Nc2nnc([C@H]3CC(=O)N(c4ccc(C)cc4)C3)o2)cc1OC	-19
COc1cc(OC)cc(C(=O)Nc2ccc3nc(N4CCC(C)CC4)cc(C)c3c2)c1	40
O=c1cc(N2CCN(C3CCCC3)CC2)cnn1Cc1ccccc1	-19
CC(C)c1c2cc3c(cc2nn1-c1ccccc1)OCCO3	-11
Cn1cc(C(C(=O)O[C@@H]2C[C@@H]3CC[C@@]2(C)C3(C)C)c2cn(C)c3ccccc23)c2ccccc21	3
Cc1nn(-c2nc3ccccc3[nH]2)c(O)c1CCC(C)C	68
CCOCC(=O)Nc1ccc(OC(F)(F)F)cc1	-14
COc1ccc(NC(=O)N2CC[C@H](CC(=O)NCc3ccccc3)C2)cc1OC	-11
CCOc1ccc(C2c3[nH]c4ccccc4c3C[C@H]3C(=O)N(C4CCN(Cc5ccccc5)CC4)CC(=O)N23)cc1OC (stereo partly specified)	79
Cc1cc(C(=O)NCc2ccncc2)no1	-10
O=C(Nc1cccc2cccnc12)c1cncc(Br)c1	-8
C[C@@H](C1CCCC1)N1C(=O)NC(CC(F)(F)F)C1=O (stereo partly specified)	-23
CC(C)N1CCC(NC(=O)NCC2CCCCCCC2)CC1	6
Cc1ccc(C)c(N2CCN(c3ncc4c(=O)n(-c5ccc6c(c5)OCO6)c(=O)[nH]c4n3)CC2)c1	3
Cn1c(CN2CCOC[C@@]23CCOC3)nnc1C1CC1	13
Brc1cc(Br)c2nc(-c3cnccn3)ccc2c1	14
CC1(C)C(=O)NCCN1C(=O)c1ccc2nccnc2c1	9

Compound	% Inhibition [%]
CC(=O)c1nc2cc(F)c(N3CCOCC3)cc2nc1C	-13
CCc1ccc(C(=O)N2CCCN(c3nc(C4CCOCC4)nc4c3cnn4-c3ccccc3)CC2)cc1	-7
Cc1ccc(CN2CCN(C[C@@H](O)Cn3c4ccccc4n4c(=O)cc(C)c(C#N)c34)CC2)c(C)c1	96
COc1cccc(S(=O)(=O)N2CCCN(Cc3ccncc3)[C@H](c3ccccc3)CC(=O)NCC2)c1	86
Cc1cccc(CN(Cc2cccc(C)n2)C[C@H]2CCCCO2)n1	90
O=C(NCCc1cccnc1)OCC(F)(F)F	-19
COc1cccc(CCc2ccccc2OC[C@H](CN(C)C)OC(=O)CCC(=O)O)c1	-5
N#Cc1cccc(-c2n[nH]c3c2CN(c2ccc(-c4ccccc4)nn2)CC3)c1	100
COc1nc(-c2cccc(C(=O)N3C[C@@H]4CC[C@H](C3)C(=O)N4)c2)ncc1F	85
Cc1ccc(C(=O)Nc2c(C(N)=O)sc3nc(C(F)F)cc(C4CC4)c23)cc1	-9
CCCCC(=O)N1CCc2[nH]nc(C(=O)NCCc3ccc(OC)cc3)c2C1	2
Cc1cc(NC(=O)NC(C)C)c2[nH]c(C(=O)N3CCOCC3)c(-c3ccccc3)c2c1	9
O=C(Nc1ccc2c(c1)cc(C(=O)Nc1ccc(C(F)(F)F)cc1)n2Cc1cccc(F)c1)c1ccccc1Cl	-25
CCC(=O)Nc1nc2c(OC)cc(NS(=O)(=O)c3c(C)noc3C)cc2s1	10
COc1cc(CNC2CCCCC2)cc(Br)c1OCc1ccccc1Cl	8
COc1cccc(NC(=O)c2ccc3c(c2)N(C)[C@@H]2CCCCCN2C3=O)c1	9
CC1=NN(S(=O)(=O)c2ccc(F)cc2)C(=O)c2ccccc2O1	5
CCC(C)(C)C(=O)N1CCC[C@@H]1CCc1ncc(C)n1C(C)C	14
Cc1cc(C)nc(NCCC[C@H]2CCCCO2)n1	-15
O=C(OCc1cncs1)c1ccccc1	10
CC(C)C(=O)N1N=C(C(C)C)C[C@]1(O)C(F)(F)F	13
O=C(CN1C=CCC=C1c1nc(-c2ccc(Br)cc2)cs1)c1ccccc1	46

Compound	% Inhibition [%]
Clc1ccc(-c2onc3c2CCCC3)cc1	9
O=S(=O)(c1ccc(Cl)cc1)N1CCC(c2cc(-c3cccc(C(F)(F)F)c3)[nH]n2)CC1	0
CC1(CCCCNC(=O)N2CC[C@H](S(C)(=O)=O)C2)OCCO1	6
Cc1ccc(-c2cc(C(=O)Nc3nnc(C(C)C)s3)no2)cc1F	16
CC(Oc1ccc2c(c1)C(c1ccccc1)N(Cc1ccccc1F)CC2)C(=O)NC1CC1 (stereo unspecified)	50
Cc1c2c(C(F)(F)F)cc(=O)n(CCC(=O)Nc3ncc(Cl)cc3Cl)c2nn1C	-7
Cc1cc(C(=O)N2CCC3(CCNCC3)CC2)ccc1F	7
Cc1nsc2ncc(C(=O)N3CCC(C)CC3)c(N3CCC(C(=O)Nc4cc(F)ccc4F)CC3)c12	44
Cc1ccc(Nc2c(C(=O)NCc3ccc(F)cc3)cnc3c2c(C)nn3C)cc1	-5
COc1cc(-c2nc3ccccc3s2)ccc1OCc1cccc2ccccc12	0
N#CC1CCC(Nc2cnn(-c3ccncc3)c2)CC1 (stereo unspecified)	11
COc1cc(CN(CC(N)=O)C(C)C)ccc1C	9
Cc1cnc(C2CCN(C(=O)[C@@H]3CNC(=O)O3)CC2)s1	2
COc1ccc(Nc2nnc(-c3ccc(NC(=O)C(=O)NCCCn4ccnc4)cc3)s2)cc1	76
COc1ccc(-n2ncc3c(N)c4c(nc32)CCCC4=O)cc1	11
CC(C)(C)OC(=O)Nc1cccc(N)n1	8
Cc1nn(-c2ncccn2)c2c1[C@@H](c1ccccc1)CC(=O)N2	-15
CC1CC(c2ccccc2)CCN1C(=O)c1cc(C2CC2)on1 (stereo unspecified)	6
COc1cc([C@@H]2C=C(c3ccc(Cl)cc3)Nc3ncnn32)ccc1OCc1ccc(Cl)cc1	4
O=S1(=O)N=C(NC[C@@H](O)Cc2ccccc2)c2ccccc21	7
O=C(O)C1CCC(=O)N(C2CC2)C1c1ccccc1 (stereo unspecified)	10
O=C(Nc1nnc(C2CC2)s1)[C@@H]1Cc2ccccc2O1	5
